Each structure is given as a SMILES string. Inconclusive results are not listed. Activity calls are given as the source filed them. The calls were made as follows: active = hit-call score of the fitted dose curve at least 0.9, where 1 is the maximum; inconclusive = response in the unintended direction; inactive = score below 0.9.

We go through 32 compounds from PubChem BioAssay (EPA / NIEHS).

One test in a line: Tanguay_ZF_120hpf_SWIM_legacy: (Legacy) Oregon State University Tanguay Lab 120 Hour Post-fertilization zebrafish Assay for Swim Bladder Malformation (AID 2283654).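 Also: swim bladder malformation in each larva scored yes or no under brightfield.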 An outline of the steps: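 Tropical 5D embryos dechorionated at 4 hpf; 1 embryo/well from 6 hpf; static, sealed, dark exposure at 28C until 120 hpf; final DMSO 0.64%; 5uM trimethyltin chloride positive control; swim bladder defect recorded yes/no; dead embryos not scored.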
The term AC50 denotes the concentration at which the activity in the assay is half-maximal. Take `CCC(C)(c1ccc(O)cc1)c1ccc(O)cc1`: the AC50 was 43.1 µM (active).

`C[C@]12CCC(=O)C=C1CC[C@@H]1[C@@H]2CC[C@@]2(C)[C@H]1CC[C@]2(C)O`: the result was inactive.

Take `c1ccc(-c2ccccc2)cc1`: the outcome was inactive.

For the compound `CCOC(=O)C(O)(c1ccc(Cl)cc1)c1ccc(Cl)cc1`, the compound was classed as inactive.

Regarding `CN(C)CCO`, the compound was called inactive.

As to `CCSC(=O)N(CC)C1CCCCC1`, the outcome was inactive.

In the case of `CCCN(CCC)N=O`, the compound was classed as inactive.

As to `Cc1cccc(C)c1N`, the compound was called inactive.

As to `CO/C=C(/C(=O)OC)c1ccccc1COc1cccc(C(F)(F)F)n1`, the AC50 is 14.5 µM (active).

As to `CC(C)(O)C(=O)Nc1ccc([N+](=O)[O-])c(C(F)(F)F)c1`, the call was inactive.

For `CC(C)(c1ccccc1)c1ccc(O)cc1`, the compound was called inactive.

For the compound `O=NN(c1ccccc1)c1ccccc1`, the result was inactive.

`Cc1ccccc1[N+](=O)[O-]`: the outcome was inactive.

In the case of `ClC1=C(Cl)[C@]2(Cl)[C@@H]3[C@H]4C[C@H]([C@@H]5O[C@H]45)[C@@H]3[C@@]1(Cl)C2(Cl)Cl`, the compound was classed as inactive.

As for `CCOCCOC(C)=O`, the result was inactive.

For the compound `C=CC(N)=O`, the compound was classed as inactive.

`Cc1ccccc1O`: the outcome was inactive.

With `Oc1ccc(Cl)cc1Cl`, the compound was classed as inactive.

With `ClC1=C(Cl)[C@]2(Cl)[C@@H]3[C@@H]4C[C@@H]([C@H]5O[C@@H]45)[C@@H]3[C@@]1(Cl)C2(Cl)Cl`, the compound was classed as inactive.

For `Cc1cccc([N+](=O)[O-])c1`, the call was inactive.

As to `O=C(O)C(F)(F)C(F)(F)C(F)(F)C(F)(F)C(F)(F)F`, the call was inactive.

Consider `Nn1cnnc1`, for which the compound was classed as inactive.

A short description of a further test: Tanguay_ZF_120hpf_TRUN_legacy: (Legacy) Oregon State University Tanguay Lab 120 Hour Post-fertilization zebrafish Assay for Truncated Body (AID 2283655). An outline of the steps:
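Dechorionated Tropical 5D wild-type embryos placed singly from 6 hpf and statically exposed to 120 hpf at 28C, final DMSO 0.64%. Truncated body scored as present/absent by brightfield; not scored in dead embryos.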
Consider `NS(=O)(=O)C(F)(F)C(F)(F)C(F)(F)C(F)(F)C(F)(F)C(F)(F)C(F)(F)C(F)(F)F`, for which the compound was classed as inactive.

Take `CCC(C)(c1ccc(O)cc1)c1ccc(O)cc1`: the AC50 is 46.6 µM (active).

With `C[C@]12CCC(=O)C=C1CC[C@@H]1[C@@H]2CC[C@@]2(C)[C@H]1CC[C@]2(C)O`, the compound was classed as inactive.

In the case of `c1ccc(-c2ccccc2)cc1`, the call was inactive.

As for `CCOC(=O)C(O)(c1ccc(Cl)cc1)c1ccc(Cl)cc1`, the call was inactive.

For the compound `CN(C)CCO`, the outcome was inactive.

Consider `CCSC(=O)N(CC)C1CCCCC1`, for which the compound was called inactive.

Regarding `CCCN(CCC)N=O`, the outcome was inactive.

As to `Cc1cc(O)ccc1Cl`, the compound was classed as inactive.

Take `Cc1cccc(C)c1N`: the result was inactive.

In the case of `ClC1=C(Cl)[C@]2(Cl)[C@@H]3[C@@H](Cl)[C@H]4O[C@H]4[C@@H]3C1(Cl)C2(Cl)Cl`, the result was inactive.

In the case of `CCCCCCOC(=O)c1ccccc1C(=O)OCCCCCC`, the compound was called inactive.

As to `CO/C=C(/C(=O)OC)c1ccccc1COc1cccc(C(F)(F)F)n1`, the AC50 is 7.84 µM (active).

For `CC(C)(O)C(=O)Nc1ccc([N+](=O)[O-])c(C(F)(F)F)c1`, the AC50 is 22.1 µM (active).

Turning to `Cc1ccccc1[N+](=O)[O-]`, the result was inactive.

Regarding `Clc1ccc(Cl)cc1`, the result was inactive.

Take `ClC1=C(Cl)[C@]2(Cl)[C@@H]3[C@H]4C[C@H]([C@@H]5O[C@H]45)[C@@H]3[C@@]1(Cl)C2(Cl)Cl`: the compound was called inactive.

Take `CN(C)c1nc(=O)n(C2CCCCC2)c(=O)n1C`: the result was inactive.

Regarding `CCOCCOC(C)=O`, the call was inactive.

In the case of `O=C(NC(=O)c1c(F)cccc1F)Nc1cc(Cl)c(OC(F)(F)C(F)F)c(Cl)c1`, the compound was classed as inactive.

Turning to `Cc1cc2c3c(c1)C(c1ccccc1)=N[C@@H](NC(=O)c1ccncc1)C(=O)N3CC2`, the call was inactive.

In the case of `Cc1ccccc1O`, the call was inactive.

Regarding `Oc1ccc(Cl)cc1Cl`, the compound was called inactive.

Consider `Cc1cccc([N+](=O)[O-])c1`, for which the compound was called inactive.

In the case of `O=C(O)C(F)(F)C(F)(F)C(F)(F)C(F)(F)C(F)(F)F`, the compound was called inactive.

For the compound `Nn1cnnc1`, the compound was called inactive.

Take `CC1=C2C[C@H]3[C@@H](CC=C4C[C@@H](O)CC[C@@]43C)[C@@H]2CC[C@]12O[C@@H]1C[C@H](C)CN[C@H]1[C@H]2C`: the call was inactive.

The next test can be described thus: Tanguay_ZF_120hpf_NC_legacy: (Legacy) Oregon State University Tanguay Lab 120 Hour Post-fertilization zebrafish Assay for Notochord and Tail Malformation (AID 2283656). An outline of the steps:
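Binary notochord-distortion calls, made by brightfield inspection, form the read-out; activity is fitted in the positive direction against DMSO. Exposure ran statically from 6 to 120 hpf at 28C with 0.64% DMSO.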
In the case of `C[C@]12CCC(=O)C=C1CC[C@@H]1[C@@H]2CC[C@@]2(C)[C@H]1CC[C@]2(C)O`, the call was inactive.

In the case of `CCOC(=O)C(O)(c1ccc(Cl)cc1)c1ccc(Cl)cc1`, the compound was called inactive.

As to `CN(C)CCO`, the outcome was inactive.

Take `CCCN(CCC)N=O`: the call was inactive.

Regarding `Cc1cc(O)ccc1Cl`, the compound was called inactive.

On to `ClC1=C(Cl)[C@]2(Cl)[C@@H]3[C@@H](Cl)[C@H]4O[C@H]4[C@@H]3C1(Cl)C2(Cl)Cl`, for which the call was inactive.

For `CCCCCCOC(=O)c1ccccc1C(=O)OCCCCCC`, the outcome was inactive.

On to `CO/C=C(/C(=O)OC)c1ccccc1COc1cccc(C(F)(F)F)n1`, for which the compound was classed as inactive.

Consider `CC(C)(O)C(=O)Nc1ccc([N+](=O)[O-])c(C(F)(F)F)c1`, for which the compound was classed as inactive.

`CC(C)(c1ccccc1)c1ccc(O)cc1`: the call was inactive.

With `O=NN(c1ccccc1)c1ccccc1`, the call was inactive.

Take `Clc1ccc(Cl)cc1`: the call was inactive.

As for `CCOP(=S)(OCC)SCSC(C)(C)C`, the compound was classed as inactive.

For `ClC1=C(Cl)[C@]2(Cl)[C@@H]3[C@H]4C[C@H]([C@@H]5O[C@H]45)[C@@H]3[C@@]1(Cl)C2(Cl)Cl`, the compound was called inactive.

Take `CN(C)c1nc(=O)n(C2CCCCC2)c(=O)n1C`: the compound was called inactive.

In the case of `CCOCCOC(C)=O`, the result was inactive.

Consider `O=C(NC(=O)c1c(F)cccc1F)Nc1cc(Cl)c(OC(F)(F)C(F)F)c(Cl)c1`, for which the result was inactive.

On to `C=CC(N)=O`, for which the call was inactive.

As for `Cc1cc2c3c(c1)C(c1ccccc1)=N[C@@H](NC(=O)c1ccncc1)C(=O)N3CC2`, the outcome was inactive.

In the case of `Cc1ccccc1O`, the compound was called inactive.

For the compound `Oc1ccc(Cl)cc1Cl`, the call was inactive.

As for `ClC1=C(Cl)[C@]2(Cl)[C@@H]3[C@@H]4C[C@@H]([C@H]5O[C@@H]45)[C@@H]3[C@@]1(Cl)C2(Cl)Cl`, the compound was called inactive.

As to `Cc1cccc([N+](=O)[O-])c1`, the compound was classed as inactive.

For the compound `O=C(O)C(F)(F)C(F)(F)C(F)(F)C(F)(F)C(F)(F)F`, the compound was classed as inactive.

As for `Nn1cnnc1`, the call was inactive.

Consider `CC1=C2C[C@H]3[C@@H](CC=C4C[C@@H](O)CC[C@@]43C)[C@@H]2CC[C@]12O[C@@H]1C[C@H](C)CN[C@H]1[C@H]2C`, for which the compound was called inactive.
